UBC13 polyUb = UBC13 polyubiquitin chain formation inhibitors, primary screen, biochemical, TR-FRET, uHTS. Ubiquitin-conjugating enzyme E2 N (Homo sapiens), P61088. inhibition, % at 20 µM. 0.47% of 330,000 active; in the data active means inhibition above about 45%, passing the limit was not always enough
SUMO HTRF inh = inhibitors of in vitro SUMOylation cascade, primary screen, biochemical, HTRF, uHTS. SUMO-conjugating enzyme UBC9 (Homo sapiens), P63279. HTRF SUMOylation assay, SAE1/SAE2 + UBC9. inhibition, % at 35 µM. 0.36% of 290,000 active. AID 2006, 2009; in the data active means inhibition above about 50%, passing the limit was not always enough
sPLA2-III inh = human group III sPLA2 inhibitors, primary screen, biochemical, QFRET, BODIPY PC-A2 liposome substrate; QFRET BODIPY PC-A2 liposome hydrolysis, fluorescence; inhibition, % at 12.2 µM; 0.56% of 370,000 active; AID 743126, 2013;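 active means inhibition above mean plus 3 SD of compounds lying within the high and low control bounds, cut at about 19% in these data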;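 further: 0% = median of test compound wells and 100% = no enzyme DMSO wells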
Target sequence (Q9NZ20 whole entry, looked up): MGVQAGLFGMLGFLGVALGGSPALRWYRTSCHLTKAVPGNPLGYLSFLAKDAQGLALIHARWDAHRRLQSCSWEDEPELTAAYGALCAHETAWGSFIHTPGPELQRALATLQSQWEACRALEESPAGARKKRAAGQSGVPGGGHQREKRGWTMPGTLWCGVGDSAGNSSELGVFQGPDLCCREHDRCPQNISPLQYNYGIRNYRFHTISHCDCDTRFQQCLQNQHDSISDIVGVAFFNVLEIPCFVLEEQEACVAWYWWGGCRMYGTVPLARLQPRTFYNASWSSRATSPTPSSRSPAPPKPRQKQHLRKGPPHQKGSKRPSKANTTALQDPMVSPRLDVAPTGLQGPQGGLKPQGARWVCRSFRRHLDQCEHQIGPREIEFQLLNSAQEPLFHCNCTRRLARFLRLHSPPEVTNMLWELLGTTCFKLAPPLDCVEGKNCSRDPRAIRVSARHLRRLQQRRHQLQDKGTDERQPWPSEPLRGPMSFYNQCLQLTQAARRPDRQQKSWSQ
GRIN3A LBD mod = binders of NR3A ligand-binding domain, primary screen, biophysical, differential scanning fluorimetry, uHTS | Glutamate receptor ionotropic, NMDA 3A (GRIN3A) ligand-binding domain | Tm shift relative to glycine control, % at 25 µM | 2.5% of 340,000 active | NR3A LBD differential scanning fluorimetry, Tm shift; 0% = protein alone, 100% = glycine-bound protein;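 active means melting temperature shift of at least 10% of the positive control shift, at one fixed dose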
Numbers without * were called inactive. A selection: hits, their analogues and other compounds. The true share with any hit is near 3.3%.

How did Cc1cc(NC(=O)c2ccc(NS(=O)(=O)c3ccccc3F)cc2)no1 do in these assays?
sPLA2-III inh: 1

What do the screens show for `Cc1c(C(=O)N/N=C/c2ccc(-c3ccccc3[N+](=O)[O-])o2)sc(N)c1C#N`?
SUMO HTRF inh: -3; sPLA2-III inh: -16; GRIN3A LBD mod: -2

Results for CCc1ccc(NC(=O)c2ccc(NC3=NC4CS(=O)(=O)CC4S3)cc2)cc1 (configuration not stated) ?
UBC13 polyUb: 9; SUMO HTRF inh: -9; sPLA2-III inh: 6; GRIN3A LBD mod: 13*

How did O=C(CCSc1nc(-c2ccc3c(c2)OCO3)cc(C(F)(F)F)n1)NCc1ccccc1 do in these assays?
UBC13 polyUb: inconclusive; SUMO HTRF inh: 20; sPLA2-III inh: 1; GRIN3A LBD mod: 3

What do the screens show for `COc1ccc(/C=N\NC(=O)c2ccccc2Br)cc1COc1c(F)c(F)cc(F)c1F`?
UBC13 polyUb: -4; SUMO HTRF inh: -1; sPLA2-III inh: -20; GRIN3A LBD mod: -6

What do the screens show for `CC(=O)Nc1cc2c(cc1C(C)=O)OCCO2`?
UBC13 polyUb: 1; SUMO HTRF inh: 30; sPLA2-III inh: 13; GRIN3A LBD mod: 13*

How did Cc1ccc(CN2CCCCC(NC(=O)c3ccc(-c4ccccc4)cc3)C2=O)cc1 (configuration not stated) do in these assays?
sPLA2-III inh: 0

Results for CC(C)C(C(=O)O)N1C(=O)/C(=C/C=C/c2ccco2)SC1=S (configuration not stated) ?
UBC13 polyUb: inconclusive; SUMO HTRF inh: 76*; GRIN3A LBD mod: 1

How did C#CCOCCOCCOCCNc1nc(N2CCN(C(=O)[C@H](Cc3ccc(O)cc3)n3cc([C@@H](N)CC(C)C)nn3)CC2)nc(N2CCN(C(=O)[C@H](Cc3ccc(O)cc3)n3cc([C@@H](N)CC(C)C)nn3)CC2)n1 do in these assays?
UBC13 polyUb: 63*; SUMO HTRF inh: -7

What do the screens show for `COCC(=O)Nc1cc(C)cn(Cc2cccc(C(F)(F)F)c2)c1=O`?
UBC13 polyUb: -8; SUMO HTRF inh: 22; sPLA2-III inh: 12; GRIN3A LBD mod: -1

Results for CCc1c(C)c2cc(Cl)c(O)c(CN(C)C)c2oc1=O ?
UBC13 polyUb: 29; SUMO HTRF inh: 51*; sPLA2-III inh: 8; GRIN3A LBD mod: 3

How did Cc1c(NC(=O)Nc2ccc(Cl)c(Cl)c2)sc(=S)n1C do in these assays?
UBC13 polyUb: 2; sPLA2-III inh: 11; GRIN3A LBD mod: 22*

How did O=C1N/C(=N/NC(=O)c2cccc3ccccc23)S/C1=C\c1ccccc1OCc1ccccc1 do in these assays?
SUMO HTRF inh: -18; sPLA2-III inh: 13; GRIN3A LBD mod: 8

Results for CC1Sc2ccccc2N(Cc2ccc(OC(F)(F)F)cc2)C1=O (configuration not stated) ?
sPLA2-III inh: 11

What do the screens show for `COc1ccc(C(=O)Nc2nc3c(s2)Cc2cc(OC)ccc2-3)cc1`?
UBC13 polyUb: -52; SUMO HTRF inh: 80; sPLA2-III inh: -9; GRIN3A LBD mod: 11*

How did Nc1c2c(nc3ccc(Br)cc13)N(c1ccccc1)CC2 do in these assays?
UBC13 polyUb: 36; SUMO HTRF inh: 3; sPLA2-III inh: -5; GRIN3A LBD mod: 10*

What do the screens show for `COc1ccc(-c2cc(C(=O)N=Nc3c(O)[nH]c4ccccc34)[nH]n2)cc1`?
sPLA2-III inh: 1

How did O=C(NCc1ccco1)C1CCCN(S(=O)(=O)c2ccccc2F)C1 (configuration not stated) do in these assays?
sPLA2-III inh: 3

Results for CC(C)=CCc1c(O)ccc2c1OC(c1ccc(O)c(O)c1)CC2=O (configuration not stated) ?
UBC13 polyUb: 3; SUMO HTRF inh: 3; sPLA2-III inh: -19; GRIN3A LBD mod: -4

How did FC(F)(F)c1ccccc1NC(=S)Nc1cccc(Cl)c1 do in these assays?
UBC13 polyUb: 7; SUMO HTRF inh: 2; sPLA2-III inh: 2; GRIN3A LBD mod: 14*

Results for Cc1ccc(S(=O)(=O)C(C#N)c2nc3ccccc3nc2N2CCC(C)CC2)cc1 (configuration not stated) ?
SUMO HTRF inh: 81*; sPLA2-III inh: -14; GRIN3A LBD mod: -6

How did CCCCN(Cc1cc2cc(OC)ccc2[nH]c1=O)C(=O)c1ccccn1 do in these assays?
UBC13 polyUb: -5; SUMO HTRF inh: -2; sPLA2-III inh: 11; GRIN3A LBD mod: 13*

What do the screens show for `CCOCC(=O)NC(=O)N1C[C@H]2CON(C)[C@H]2C[C@H]1c1ccc(OC)cc1`?
sPLA2-III inh: 11

Results for CCOC(=O)[C@@H]1c2[nH]c3ccccc3c2C[C@@]2(C(=O)OC)C=CCN12 ?
sPLA2-III inh: 15

How did O=C(Nc1ccc(Cl)cc1)Nc1cccnc1 do in these assays?
UBC13 polyUb: 0; SUMO HTRF inh: 29; sPLA2-III inh: -3; GRIN3A LBD mod: 13*

How did O=C(Nc1ccc2oc(=O)ccc2c1)c1ccc(-c2ccccc2[N+](=O)[O-])o1 do in these assays?
UBC13 polyUb: -3; SUMO HTRF inh: 39; sPLA2-III inh: -4; GRIN3A LBD mod: 30*

How did COc1ccc(CCN(C(=S)Nc2ccccc2)C2CC(=O)N(c3ccccc3)C2=O)cc1 (configuration not stated) do in these assays?
UBC13 polyUb: 1; SUMO HTRF inh: -44; sPLA2-III inh: -10; GRIN3A LBD mod: 17*

How did COC(=O)[C@]12C[C@H](CC(=O)N3CCCC3)C(=O)N(Cc3ccco3)C1=C[C@H](C(C)C)O[C@@H]2C1CC1 do in these assays?
sPLA2-III inh: -4

What do the screens show for `CC(=O)Nc1ccc(NC(=O)c2cc(=O)c3ccc(C)cc3o2)cc1`?
UBC13 polyUb: -5; SUMO HTRF inh: -8; sPLA2-III inh: 1; GRIN3A LBD mod: -2

How did CCCCNS(=O)(=O)c1ccc2nc(SCC(N)=O)[nH]c2c1 do in these assays?
UBC13 polyUb: -3; SUMO HTRF inh: 9; sPLA2-III inh: -1; GRIN3A LBD mod: 2

Results for COC(=O)CN1C(=O)C2(OCCCO2)c2ccccc21 ?
UBC13 polyUb: -9; SUMO HTRF inh: 10; sPLA2-III inh: 2; GRIN3A LBD mod: 1

How did Cc1ccc(O)c(NC(=O)c2cc(-c3ccc(F)cc3)on2)c1 do in these assays?
UBC13 polyUb: 0; SUMO HTRF inh: 19; sPLA2-III inh: -1; GRIN3A LBD mod: 217*

Results for O=C(C1CCCN(S(=O)(=O)c2cccc3ccccc23)C1)N1CCN(Cc2ccccc2)CC1 (configuration not stated) ?
sPLA2-III inh: -9

How did CCCCCCn1c(N2CCN(c3cccc(Cl)c3)CC2)nc2c1c(=O)[nH]c(=O)n2C do in these assays?
UBC13 polyUb: -1; SUMO HTRF inh: -22; sPLA2-III inh: 0; GRIN3A LBD mod: 14*

How did CCCCNC(=S)NNC(=O)c1sccc1C do in these assays?
UBC13 polyUb: -6; SUMO HTRF inh: -24; GRIN3A LBD mod: -5

Results for O=c1c(O)c(-c2ccc(O)cc2)oc2cc(O)cc(O)c12 ?
UBC13 polyUb: 12; sPLA2-III inh: 2; GRIN3A LBD mod: 13*
